# DT40 TDP1 no CPT: qHTS for Inhibitors of human tyrosyl-DNA phosphodiesterase 1 (TDP1): qHTS in cells in absence of CPT; Potency, µM (top dose mostly 46.2 µM), actives largely listed as inhibitors; actives 15% (n = 420,000); AID 686978, 2013; DT40 Tdp1-/- hTDP1 cells, no CPT, ATP luminescence, 48 h; note: nearly all actives have a fitted effect of over 55% in size
#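 Readout: luminescence from CellTiter-Glo after 30 min in the dark at RT. Cells: DT40 Tdp1-/- with stable hTDP1, 400/well. Exposure: compounds alone, ≥48 hr, 37 °C.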
# VP16 counter: inhibits Gal4-VP16 luciferase reporter, ROR gamma counter-screen | Potency, µM (top dose mostly 53.6 µM), usual class: inhibitors | actives 3.5% (n = 310,000) | Drosophila S2 Gal4-VP16 UAS-luciferase, luminescence, 20 h;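 note: Gal4-VP16 expression switched on by copper sulfate through the metallothionein promoter; nearly all actives have a fitted effect of over 50% in size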
# TDP1 inh: blocks human tyrosyl-DNA phosphodiesterase 1. Potency, µM (doses to about 130 µM), hits mostly inhibitors. recombinant TDP1, AlphaScreen DNA substrate cleavage. actives 0.28% (n = 350,000). Q9NUW8. AID 485290; note: nearly all actives have a fitted effect of over 40% in size
#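 Compounds were preincubated with Tdp1 (1 nM final) for 15 min at room temperature before substrate (15 nM final) started a 5 min reaction; beads (10 ug/ml final) were then added for 10 min before AlphaScreen detection.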
# RORg inh: blocks mouse ROR gamma transcriptional activity; Drosophila S2 Gal4-RORgamma UAS-luciferase reporter, 20 h; Potency, µM (highest dose often 53.6 µM), usual class: inhibitors; actives 5.4% (n = 310,000); note: nearly all actives have a fitted effect of over 60% in size
# Target sequence (P51450 whole entry, looked up, the tested form may be a part): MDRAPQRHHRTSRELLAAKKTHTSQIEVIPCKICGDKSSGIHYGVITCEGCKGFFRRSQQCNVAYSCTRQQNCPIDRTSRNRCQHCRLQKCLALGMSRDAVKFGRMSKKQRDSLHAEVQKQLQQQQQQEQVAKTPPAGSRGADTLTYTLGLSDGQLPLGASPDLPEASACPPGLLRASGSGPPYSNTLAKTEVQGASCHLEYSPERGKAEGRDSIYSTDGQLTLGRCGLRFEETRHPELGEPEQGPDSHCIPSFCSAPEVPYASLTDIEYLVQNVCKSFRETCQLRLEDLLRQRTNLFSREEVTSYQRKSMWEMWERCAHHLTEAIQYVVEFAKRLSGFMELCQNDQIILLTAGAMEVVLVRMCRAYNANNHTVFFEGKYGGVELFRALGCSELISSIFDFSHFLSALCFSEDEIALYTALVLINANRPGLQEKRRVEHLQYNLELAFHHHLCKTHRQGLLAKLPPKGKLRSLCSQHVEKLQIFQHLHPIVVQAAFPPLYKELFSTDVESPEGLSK
#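 Using a luciferase readout, inhibitors were identified by reduced reporter activity in Drosophila cells coexpressing a copper-inducible Gal4–ROR gamma fusion and UAS-driven Photinus luciferase, incubated 20 hr after 700 uM copper sulfate.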
# TDP1 cell CPT: growth inhibition of DT40 Tdp1-/-;hTDP1 cells with camptothecin (screen for TDP1 inhibitors). chicken DT40 Tdp1-/-;hTDP1 cells + 20 nM CPT, ATP luminescence, 48 h. Potency, µM (highest dose often 46.2 µM), usual class: inhibitors. actives 12% (n = 420,000); note: nearly all actives have a fitted effect of over 55% in size
#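 Chicken DT40 Tdp1-/- cells stably complemented with human TDP1 were seeded at 400 cells/well in medium containing 20 nM camptothecin, exposed to pin-transferred compounds, and grown at 37 °C for at least 48 hr. Viability was read as ATP luminescence.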
# Numbers stand for hits; 0 = inactive; ? = inconclusive; - = no result shown; [ ] = remark or other dose. Shown are actives, neighbours in structure and some others; about 19% of the full set was active somewhere. Calls come from the whole dose curve; as a rule, active = well fitted curve in the direction sought with a large enough effect; inconclusive = small, poorly fitted or top-dose-only effect, or another doubt; inactive = no such curve, though single readings can be large; an effect the other way counts as inactive or inconclusive.
SMILES,DT40 TDP1 no CPT,VP16 counter,TDP1 inh,RORg inh,TDP1 cell CPT
CCOC(=O)Cc1c(C)nc2c(-c3ccc(Cl)cc3)c(C(F)(F)F)nn2c1C,23µM,-,0,-,23µM
O=C(Nc1ccccc1F)c1ccc(Cn2nc(N3CCN(c4ccccc4)CC3)ccc2=O)o1,15µM,-,0,-,23µM
CCc1ccc(-c2cn3c(n2)sc2cc(C(=O)NC4CCCCC4)ccc23)cc1,6.5µM,-,0,-,3.7µM
CCCCN(CCCC)c1ccc(Cn2ccc3ccccc32)cc1,8.91µM,-,-,-,7.94µM
COC(=O)C1CCN(C(=O)COC(=O)c2cc(-c3ccccc3)nc3ccc(OC)cc23)CC1,?,-,28.2µM,-,?
COC(=O)CSc1nnc(-c2ccccn2)n1Cc1ccco1,0,0,0,?,0
Cc1ccc(C(=O)Nc2nnc(S(=O)(=O)N3c4ccccc4CC3C)s2)cc1 (centres undefined),23.1µM,-,0,-,?
O=C1c2ccccc2S(=O)(=O)c2cc(C(=O)N3CCCC3)ccc21,-,-,-,-,0
O=C(NC(=S)NC1C2CC3CC(C2)CC1C3)C12CC3CC(CC(C3)C1)C2 (centres undefined),15µM,2.8µM,0,1µM,?
COc1cccc(-c2cnc(C(O)c3ccc(Cl)cc3)[nH]2)c1 (centres undefined),?,-,-,-,26µM
Cn1c(NC(=O)c2ccc(Br)o2)cc(=O)n(C)c1=O,0,0,0,13µM,0
CCOC(=O)C1CCN(c2nc(C)cc(C)c2C#N)CC1,0,0,0,0,0
CC(C)(C)c1ccc(C(=O)N2CCC(NC(=O)c3ccccc3)CC2)cc1,?,0,-,0,14.6µM
COc1ccc(C(=O)Cn2nnc(-c3ccccc3NC(=O)c3ccco3)n2)cc1,8.2µM,0,0,0,?
CCOc1cc(CNc2ccc(Br)cc2)cc(Br)c1OCC(=O)NC(C)(C)C,?,0,0,0,21µM
CCCOc1ccc(F)cc1-c1cc(C(=O)NCCOC)[nH]n1,0,-,-,-,0
CCCOc1ccccc1/C=C1\SC(N2CCCCC2)=NC1=O,5.8µM,0,-,0,?
Cc1ccc(-n2cccc2/C=C2\C(=N)N3N=C(c4ccco4)SC3=NC2=O)cc1,0,0,56µM,0,?
CC1CCCCN1C(=O)COC(=O)CSc1ccc(C(N)=O)cc1[N+](=O)[O-] (centres undefined),0,-,-,-,0
O=C(O)c1cccc(Cn2c(Cl)c(/C=N/NC(=O)c3cccc(O)c3)sc2=O)c1,0,0,0,0,0
CCOc1ccccc1N1CC(c2nc3ccccc3n2CCCOc2ccc(OC)cc2)CC1=O (centres undefined),0,-,0,-,0
N#C/C(=C\c1ccc(O)c(O)c1)C(=O)N1CCCC1,13µM,0,0,?,?
COc1ccccc1OCc1nc2ccccc2[nH]1,0,0,0,?,0
COc1cc2ccc(C(C)=NOC(C)=O)cc2cc1OC,0,-,-,-,0
Cc1ccc(S(=O)(=O)N2CCN(CC(=O)N3CCCC3)CC2)c(C)c1,0,-,0,-,0
SMILES,DT40 TDP1 no CPT,VP16 counter,TDP1 inh,RORg inh,TDP1 cell CPT
CCC(C)NC(=O)c1sc2nc(C)c(C(=O)Nc3ccc(C)cc3C)c(-c3ccccc3Cl)c2c1N (centres undefined),?,-,0,-,14.6µM
Brc1nc(Br)n(Cc2ccccc2)n1,0,0,0,0,0
C[C@@H]1CC[C@]2(C(=O)O)CC[C@]3(C)C(=CCC4[C@@]5(C)C[C@@H](O)[C@H](O)[C@@](C)(CO)C5CC[C@]43C)C2[C@H]1C (some centres undefined),-,18µM,0,0,-
CCN1CCN(c2ncc3c(n2)CCN(Cc2ccc(Br)s2)C3)CC1,10µM,-,0,-,13µM
CCOC(=O)c1c(NC(=O)COC(=O)c2ccc(Cl)nc2)sc(C(=O)N(C)C)c1C,?,-,-,-,0
O=C(CC(c1ccccc1)C1CCCCC1=O)c1ccccc1 (centres undefined),16µM,-,-,-,18µM
O=C(OC[C@H]1O[C@@H](OC(=O)c2cc(O)c(O)c(OC(=O)c3cc(O)c(O)c(O)c3)c2)[C@H](OC(=O)c2cc(O)c(O)c(OC(=O)c3cc(O)c(O)c(O)c3)c2)[C@@H](OC(=O)c2cc(O)c(O)c(OC(=O)c3cc(O)c(O)c(O)c3)c2)[C@@H]1OC(=O)c1cc(O)c(O)c(OC(=O)c2cc(O)c(O)c(O)c2)c1)c1cc(O)c(O)c(OC(=O)c2cc(O)c(O)c(O)c2)c1,4.6µM,-,-,-,4.2µM
CCOC(=O)c1[nH]c(C)c(CCC(=O)NCc2cccc(C)c2)c1C,?,-,0,-,0
O=C(NC1CCCCCCC1)c1ccco1,0,0,0,?,0
CCN(CC)CCN(C(=O)c1ccc(S(=O)(=O)N2CCCC2)cc1)c1nc2cc(C)cc(C)c2s1,?,0,0,0,?
Cc1ccc(S(=O)(=O)NC(=O)C2(C)CCN2C(=O)C2CCCCC2)nc1 (centres undefined),0,-,-,-,?
CC(C)c1ccc(NC(c2nnc(-c3ccccc3)o2)c2ccc(F)cc2Cl)cc1 (centres undefined),18.4µM,-,0,-,?
CC1(OC(=O)CCc2ccccc2)C(=O)C=C2C=C(c3ccc(C#N)cc3)N(Cc3ccco3)C=C2C1=O (centres undefined),?,0,0[21 µM],0,?
COC(=O)c1ccccc1NC(=O)C1CCC(=O)N1S(=O)(=O)c1ccc(C)cc1 (centres undefined),0,0,0,0,0
CC(Sc1nnc(C2CC2)n1-c1ccccc1)C(=O)N1CCNC1=O (centres undefined),0,-,0,-,0
O=C(c1ccc(Cl)cc1)c1cc([N+](=O)[O-])ccc1N1CCOCC1,0.82µM,0,0,0,0.73µM
C[C@H](CO)N1C[C@H](C)[C@H](CN(C)S(=O)(=O)c2cn(C)cn2)OCc2cnnn2CCCC1=O,0,-,-,-,0
CCCCCn1nc(C(=O)N(CCOC)c2c(N)n(CCCC)c(=O)[nH]c2=O)c2ccccc2c1=O,0,-,-,-,0
CC(C)C(=O)OCC(=O)[C@@]12OC(C3CCCCC3)O[C@@H]1CC1C3CCC4=CC(=O)C=C[C@]4(C)C3[C@@H](O)C[C@@]12C (some centres undefined),-,0,-,?,-
CCCCN(C(=O)C1CC(=O)N(Cc2ccc(C)cc2)C1)c1c(N)n(CC(C)C)c(=O)[nH]c1=O (centres undefined),0,0,0,0,0
CCOc1ccc(C(=O)NCc2ccc3c(c2)CCN3C(=O)c2ccccc2)cc1,16µM,-,0,-,13µM
COc1ccc(NC(=O)C2CCCN(c3nc(C)cc(C)n3)C2)cc1 (centres undefined),0,0,0,0,0
Cc1ccc2nc(-c3ccc(NC(=S)NCCC(C)C)cc3)sc2c1,?,-,-,-,0
COC(=O)C1=C(C)N(Cc2ccccc2)C(=NCCc2cccnc2)N[C@H]1c1ccc(Br)cc1,4.61µM,0,0,?,3.66µM
CCN(CC)C(=O)C1CCCN(C(=O)c2cc(COc3ccc4ncccc4c3)on2)C1 (centres undefined),5.8µM,?,0,0,16µM
SMILES,DT40 TDP1 no CPT,VP16 counter,TDP1 inh,RORg inh,TDP1 cell CPT
COCCN(C)Cc1cn(-c2ccc(F)cc2F)nc1-c1ccccc1C,?,?,?,6.31µM,0
Oc1cccc(C=Nc2cccc3ccccc23)c1O,?,13µM,0,11µM,?
CCN(CC)c1nc(N)c2c(N)nc(OC)cc2c1C#N,23µM,-,-,-,15µM
O=[N+]([O-])c1ccc(O)c(C=Nc2ccc3nc(-c4ccccc4)[nH]c3c2)c1,0,0,0,0,0
Cc1ccccc1OCCCCn1c(C2CC(=O)N(c3ccccc3Cl)C2)nc2ccccc21 (centres undefined),0,-,0,-,?
C[C@H](CO)N1C[C@H](C)[C@@H](CN(C)S(=O)(=O)c2ccc(Cl)cc2)Oc2ccc(NS(=O)(=O)c3ccccc3)cc2CC1=O,?,-,0,-,10µM
CN(C)c1cccc(C(=O)Nc2cccc(F)c2)c1,0,?,0,0,0

# Screening results (PubChem BioAssay)
